Experimental findings from PubChem BioAssay (Tox21) are described below.

Calls of active or inactive are those of the source. Unless noted, the call rests on the fitted dose curve; in most records, active means well fitted curve in the direction sought with a large enough effect in the repeat runs; inconclusive means weak or mixed curves; inactive means no such curve, though single readings can be large; an effect the other way counts as inactive or inconclusive.

The nature of assay [1]: qHTS assay to identify small molecule antagonists of the thyroid receptor (TR) signaling pathway (AID 743065). Further: nearly all actives have a fitted effect of over 55% in size. Further: potency means the concentration at half of the fitted maximal effect. The method in brief:
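Antagonism measured as loss of luciferase signal in GH3 cells stably carrying a TRE-luciferase reporter, co-treated with compound and T3 (1 nM final) for 23.5 h at 37 C. Viability was read in the same well by CellTiter-Fluor.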

For assay [2], the system named is thyroid hormone receptor (rat, GH3 cells). The assay can be described thus: qHTS assay to identify small molecule agonists of the thyroid receptor (TR) signaling pathway (AID 743066; calls by dose curve).
Assay [3] addresses Estrogen receptor (Homo sapiens) (UniProt P03372). In words: qHTS assay to identify small molecule antagonists of the estrogen receptor alpha (ER-alpha) signaling pathway (AID 743069; active means well fitted curve in the direction sought with a large enough effect in the signal ratio in the repeat runs, not every such curve was filed as active; inconclusive means weak or mixed curves, or effect the other way; inactive means no such curve, though single readings can be large or run the other way; the % refers to the signal ratio; further: potency means the concentration at half of the fitted maximal effect). The method in brief: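 Compound effects are measured against 17beta-estradiol stimulation in HEK293 cells with a UAS-controlled beta-lactamase reporter for ER-alpha. Exposure lasts 18 hr at 37C; LiveBLAzer B/G FRET substrate follows for 2 hr at room temperature.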

Assay [4] can be described thus: qHTS assay to identify small molecule antagonists of the estrogen receptor alpha (ER-alpha) signaling pathway - cell viability counter screen (AID 743074; calls by dose curve;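 further: HEK293 cells carrying ER-alpha-UAS-bla reporter stimulated with 17beta-estradiol; nearly all actives have a fitted effect of over 45% in size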).
Assay [5] has as its target Estrogen receptor (Homo sapiens) (UniProt P03372). In words: qHTS assay to identify small molecule agonists of the estrogen receptor alpha (ER-alpha) signaling pathway (AID 743075; calls by dose curve).
Assay [6] shares this target. In words: qHTS assay to identify small molecule agonists of the estrogen receptor alpha (ER-alpha) signaling pathway using the BG1 cell line (AID 743079). Further: nearly all actives have a fitted effect of over 20% in size. Further: potency means the concentration at half of the fitted maximal effect. The following applies: BG1Luc4E2 cells, ERE-luciferase agonist, 22 h; activation: at 70.3 µM (top of the series).
Assay [7] can be described thus: qHTS assay to identify small molecule antagonists of the estrogen receptor alpha (ER-alpha) signaling pathway using the BG1 cell line (AID 743080; calls by dose curve;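 further: BG1 cells stimulated with 17beta-estradiol alongside compound; nearly all actives have a fitted effect of over 25% in size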; further: potency means the concentration at half of the fitted maximal effect). The method in brief: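 Endogenous full-length ER-alpha in BG1-Luc-4E2 cells drives a stably integrated 4×ERE luciferase gene; compounds were tested against 17beta-estradiol over 21.5 h, with luminescence and multiplexed viability fluorescence recorded.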

Assay [8] can be described thus: qHTS assay to identify small molecule antagonists of the estrogen receptor alpha (ER-alpha) signaling pathway using the BG1 cell line - cell viability counter screen (AID 743081).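 Further: compound given together with 17beta-estradiol as the ER stimulus; nearly all actives have a fitted effect of over 45% in size.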
A further assay addresses Aromatase (Homo sapiens) (UniProt P11511). In words: qHTS assay to identify aromatase inhibitors (AID 743083). Further: nearly all actives have a fitted effect of over 55% in size. Further: potency means the concentration at half of the fitted maximal effect.
Assay [9] in a line: qHTS assay to identify small molecule antagonists of the thyroid receptor (TR) signaling pathway - cell viability counter screen (AID 743064). Further: nearly all actives have a fitted effect of over 50% in size. Put shortly: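 GH3.TRE-Luc rat pituitary cells dosed after 4 hr plating, co-stimulated with T3 at 1 nM final, incubated 23.5 h at 37 C. Viability measured in the same wells by CellTiter-Fluor fluorescence after 30 min further at 37 C.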

Sequence of Estrogen receptor (Homo sapiens) (P03372 whole entry, looked up): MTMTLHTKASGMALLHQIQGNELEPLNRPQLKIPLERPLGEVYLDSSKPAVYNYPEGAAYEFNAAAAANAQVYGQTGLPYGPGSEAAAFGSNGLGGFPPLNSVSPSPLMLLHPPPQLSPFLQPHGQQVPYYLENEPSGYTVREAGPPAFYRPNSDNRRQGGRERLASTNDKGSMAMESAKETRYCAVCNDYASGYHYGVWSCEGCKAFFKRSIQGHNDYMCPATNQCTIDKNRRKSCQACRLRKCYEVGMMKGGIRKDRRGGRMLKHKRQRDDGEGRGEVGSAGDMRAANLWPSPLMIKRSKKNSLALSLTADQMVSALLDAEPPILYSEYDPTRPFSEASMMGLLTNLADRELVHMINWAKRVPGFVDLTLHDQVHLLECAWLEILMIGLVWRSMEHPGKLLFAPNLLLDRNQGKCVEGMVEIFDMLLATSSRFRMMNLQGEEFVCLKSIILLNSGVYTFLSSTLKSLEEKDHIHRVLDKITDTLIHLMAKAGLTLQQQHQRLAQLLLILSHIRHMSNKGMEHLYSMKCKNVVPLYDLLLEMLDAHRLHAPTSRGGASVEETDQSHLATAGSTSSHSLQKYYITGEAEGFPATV
Sequence of Aromatase (Homo sapiens) (P11511 whole entry, looked up): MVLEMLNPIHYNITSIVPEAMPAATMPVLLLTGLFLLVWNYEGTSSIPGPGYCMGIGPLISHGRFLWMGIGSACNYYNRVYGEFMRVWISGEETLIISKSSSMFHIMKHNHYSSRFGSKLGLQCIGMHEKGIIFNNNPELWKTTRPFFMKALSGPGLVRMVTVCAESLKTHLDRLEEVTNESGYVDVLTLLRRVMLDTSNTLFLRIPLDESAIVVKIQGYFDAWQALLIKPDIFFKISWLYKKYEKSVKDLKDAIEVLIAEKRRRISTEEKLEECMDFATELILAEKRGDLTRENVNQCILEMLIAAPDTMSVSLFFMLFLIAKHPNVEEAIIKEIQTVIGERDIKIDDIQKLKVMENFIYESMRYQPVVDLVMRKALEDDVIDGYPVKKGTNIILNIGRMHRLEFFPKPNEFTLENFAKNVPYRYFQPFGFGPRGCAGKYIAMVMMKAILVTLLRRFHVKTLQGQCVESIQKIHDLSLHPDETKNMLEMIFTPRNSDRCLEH

As for `FC(F)(F)C(F)(F)C(F)(F)C(F)(F)C(F)(F)C(F)(F)F`, the Potency entry in [1], in assay [2], in [3], in [4], in assay [5] and in assay [6] was “inactive” throughout. In addition, the Potency result (in assay [7]; in assay [8]; with Aromatase (Homo sapiens)) was “inactive” in each case.
In the case of `CC(C)Cc1ccc([C@@H](C)C(=O)NS(C)(=O)=O)cc1`, the Potency entry in assay [1], in assay [2], in [3], in assay [4], in assay [5] and in [6] was “inactive” in each case. Further, the Potency result (in [7]; in assay [8]; in the assay with Aromatase (Homo sapiens)) was “inactive” throughout.
Turning to `CCCCCCCCCCCCCCCC(=O)OC[C@@H](O)[C@H]1OC[C@H](O)[C@H]1O`, the Potency result in assay [9], in assay [3], in assay [5], in assay [6], in assay [7] and in assay [8] was “inactive” each time. Moreover, in the assay with Aromatase (Homo sapiens), the Potency entry was “inactive”.
For `O=C(OCCO)c1ccccc1O`, the Potency entry in assay [1], in [2], in assay [3], in [4], in assay [5] and in assay [6] was “inactive” throughout. For the same molecule, the Potency result (in [7]; in [8]; with Aromatase (Homo sapiens)) was “inactive” throughout.
Regarding `C[N+]1(C)[C@@H]2CC(OC(=O)C(O)(c3cccs3)c3cccs3)C[C@H]1[C@@H]1O[C@@H]12` (stereo not given in full), the Potency entry (in [9]; in assay [4]; in assay [5]; in [7]; in assay [8]; in the assay with Aromatase (Homo sapiens)) was “inactive” in each case.
Consider `CCOC(=O)c1c[nH]c2cc(OCC(C)C)c(OCC(C)C)cc2c1=O`, for which the Potency entry in assay [1], in assay [2], in assay [3], in [4], in assay [5] and in assay [6] was “inactive” in each case. Further, the Potency result (in assay [7]; in assay [8]; with Aromatase (Homo sapiens)) was “inactive” throughout.
As to `Cc1cc(C)c(NC(=O)C[C@H](CC(=O)O)c2cccc3ccccc23)c(C(=O)N2CCC3(CCCC3)CC2)c1`, the Potency entry in assay [1], in assay [2], in [3], in [5], in assay [7] and in [8] was “inactive” throughout. Besides, in the assay with Aromatase (Homo sapiens), the Potency result is “inactive”. Moreover, the Potency in assay [6] is 29.8 µM (active).
With `O=c1oc2cc(O)ccc2s1`, the Potency result in assay [1], in assay [2], in [4], in assay [5], in assay [6] and in [7] was “inactive” each time. Besides, the Potency result (in assay [8]; with Aromatase (Homo sapiens)) was “inactive” each time.
Turning to `COCC(=O)Nc1cc(Sc2ccccc2)ccc1N=C(NC(=O)OC)NC(=O)OC`, in [1], the Potency is 23.7 µM (active). The Potency result in [2], in assay [3], in assay [4], in assay [5], in [6] and in assay [8] was “inactive” each time. In the assay with Aromatase (Homo sapiens), the Potency entry is “inactive”.
For the molecule `COc1cc(S(C)=O)ccc1-c1nc2ncccc2[nH]1` (stereo not given), the Potency entry in assay [1], in [2], in assay [3], in [5], in [6] and in [7] was “inactive” each time. Besides, the Potency result (in assay [8]; in the assay with Aromatase (Homo sapiens)) was “inactive” each time.
Take `CC#CCC(C)[C@H](O)/C=C/[C@@H]1[C@H]2C/C(=C/CCCC(=O)O)C[C@H]2C[C@H]1O` (stereo not given in full): the Potency result in assay [1], in assay [2], in assay [3], in [4], in assay [5] and in assay [7] was “inactive” in each case. Also, the Potency entry in the assay with Aromatase (Homo sapiens) was “inactive”. Further, the Potency in assay [6] was 29.8 µM (active).
In the case of `C[C@@H]1C/C=C/C=C/C=C/C=C/[C@H](O[C@@H]2O[C@H](C)[C@@H](O)[C@H](N)[C@@H]2O)C[C@@H]2O[C@](O)(C[C@@H](O)C[C@H]3O[C@@H]3/C=C/C(=O)O1)C[C@H](O)[C@H]2C(=O)O`, the Potency entry in assay [1], in [2], in [3], in assay [4], in assay [5] and in assay [6] was “inactive” each time. The Potency result (in assay [8]; with Aromatase (Homo sapiens)) was “inactive” in each case.
With `CC(C)(C)NC(=O)[C@H]1CC[C@H]2[C@@H]3CC=C4C=C(C(=O)O)CC[C@]4(C)[C@H]3CC[C@]12C`, the Potency result in [1], in assay [2], in [3], in [5], in [6] and in [7] was “inactive” in each case. In addition, the Potency result with Aromatase (Homo sapiens) is “inactive”.
With `CCCCc1cc2c(=O)c(C(=O)OC)c[nH]c2cc1OCc1ccccc1`, the Potency entry in assay [1], in assay [2], in [4], in [5], in assay [6] and in assay [7] was “inactive” in each case. Besides, the Potency entry with Aromatase (Homo sapiens) is “inactive”.
Turning to `C=CC[C@@H]1/C=C(\C)C[C@H](C)C[C@H](OC)[C@H]2O[C@@](O)(C(=O)C(=O)N3CCCC[C@H]3C(=O)O[C@H](/C(C)=C/[C@@H]3CC[C@@H](O)[C@H](OC)C3)[C@H](C)[C@@H](O)CC1=O)[C@H](C)C[C@@H]2OC`, the Potency result in assay [1], in [2], in [4], in assay [5], in [6] and in assay [7] was “inactive” each time.
Turning to `O=C1C(=O)c2ncccc2-c2cccnc21`, the Potency in assay [1] was 1.68 µM (active); in assay [7] it was 5.96 µM (active); with Aromatase (Homo sapiens), 23.7 µM (active). The Potency result in assay [2], in assay [3], in assay [4], in [5] and in assay [8] was “inactive” in each case.
Regarding `CC(C)C(=O)OCC(=O)[C@@]12O[C@H](C3CCCCC3)O[C@@H]1C[C@H]1[C@@H]3CCC4=CC(=O)C=C[C@]4(C)[C@H]3[C@@H](O)C[C@@]12C`, the Potency in assay [1] is 10.6 µM (active); in assay [3] it was 21.3 µM [inconclusive] (active). For the same molecule, the Potency entry (in assay [2]; in assay [4]; in [5]; in assay [8]; with Aromatase (Homo sapiens)) was “inactive” throughout.
As to `CC1CS(=O)(=O)CCN1/N=C/c1ccc([N+](=O)[O-])o1` (stereo not given), the Potency result in assay [1], in assay [2], in assay [3], in [4], in assay [5] and in assay [6] was “inactive” each time. The Potency result (in [8]; with Aromatase (Homo sapiens)) was “inactive” throughout.
